Source: PubChem BioAssay
DAX1 inh-1: DAX1 (NR0B1) inhibitors, primary screen, cell-based, HEK293, Gal4-DAX1, luciferase luminescence | actives 0.99% (n = 340,000) | HEK293 Gal4-DAX1 luciferase reporter | inhibition, % at 6.75 µM | Nuclear receptor subfamily 0 group B member 1 (Homo sapiens), P51843;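 active means inhibition above the mean over all tested compounds plus 3 SD, cut at about 4.2% in these data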;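 further: inhibition shows as a rise in luminescence from relieved DAX1 repression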
Target sequence (P51843 207-470 limits assumed): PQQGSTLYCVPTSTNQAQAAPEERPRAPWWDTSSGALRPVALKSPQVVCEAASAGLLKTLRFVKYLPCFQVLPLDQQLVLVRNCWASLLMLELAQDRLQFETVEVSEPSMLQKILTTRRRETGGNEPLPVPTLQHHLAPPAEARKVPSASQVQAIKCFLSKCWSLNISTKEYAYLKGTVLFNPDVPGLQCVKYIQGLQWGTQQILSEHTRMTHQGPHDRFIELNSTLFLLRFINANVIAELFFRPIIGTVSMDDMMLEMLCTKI
hgDAF12 agonist: H. glycines DAF-12 receptor agonists, primary screen, cell-based, luminescence, HEK293, GAL4 fusion, UAS-luciferase; Nuclear hormone receptor DAF-12 (Heterodera glycines), GAL4 fusion; HEK293 GAL4-hgDAF12 UAS-luciferase reporter, agonist luminescence; normalized to butyrate control; activation, % at 6.8 µM; actives 1.8% (n = 370,000); AID 687014, 2013;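 active means activation above a cutoff set at the mean of all screened compounds plus 3 SD, cut at about 10% in these data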
hcDAF12 agonist: H. contortus DAF-12 nuclear receptor activators, primary screen, cell-based, luminescence, HEK293, lit1-tk-luc reporter; AID 652067, 2013; actives 1.4% (n = 370,000); HEK293 hcDAF-12 lit1-tk-luc reporter; 0% DMSO, 100% Δ7-dafachronic acid; activation, % at 6.8 µM;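 active means activation above the mean of all tested compounds plus 3 SD, cut at about 5.5% in these data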
DAX1 inh-2: DAX1 (NR0B1) inhibitors on StAR promoter, primary screen, cell-based, luminescence, SF-1 (NR5A1), full-length DAX-1 | HEK293T StAR-luciferase reporter, SF-1/DAX-1 repression relief | inhibition, % at 6.8 µM | actives 1.1% (n = 370,000);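 active means inhibition above the mean over all tested compounds plus 3 SD, cut at about 3.6% in these data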;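 further: higher inhibition means more luminescence from relief of DAX-1 repression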
ssDAF-12 act: S. stercoralis DAF-12 nuclear receptor activators, primary screen, cell-based, luminescence, HEK293, GRIP1 co-expression, lit1-tk-luc; HEK293 ssDAF-12/GRIP1 lit1-tk-luc reporter; % of 3 µM dafachronic acid response; activation, % at 6.8 µM; actives 1% (n = 370,000); AID 652126, 2013;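 active means activation above the mean over all tested compounds plus 3 SD, cut at about 0.9% in these data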
Hits are given with their value; i = inactive; nt = no result given; ! = not active in a repeat. A selection: hits, their analogues and other compounds. The true share with any hit is near 4.1%.

SMILES	DAX1 inh-1	hgDAF12 agonist	hcDAF12 agonist	DAX1 inh-2	ssDAF-12 act
CCN(CC)CCNC(=O)c1cc2c(-c3cccc(OC)c3)nn(C)c2s1	i	i	i	i	1.2
COC(=O)N1C[C@H](OC(=S)Nc2ccc(OC)cc2OC)[C@H]2C[C@@H]1c1ccccc1O2	nt	i	i	i	i
CSCCC(NC(=O)COc1cccc2ccccc12)C(=O)O (centres undefined)	i	i	i	i	1.0
Cc1nc(N2CCN(C(=O)C3CC3)CC2)c2c3c(sc2n1)CC(C)CC3 (centres undefined)	nt	i	i	nt	i
CC1=C(C(=O)OCC2CCCO2)C(c2coc3ccc(Cl)cc3c2=O)C2=C(CCCC2=O)N1 (centres undefined)	8.9	i	i	i	i
CC(=O)Nc1ccc(C)c([N+](=O)[O-])c1	i	i	i	i	i
COc1ccc(-c2nc(-c3cccc(C)c3)no2)cc1OC	i	nt	nt	nt	nt
CC1=C(C(=O)OCC2CCCO2)C(c2coc3ccc(C)cc3c2=O)C2=C(CCCC2=O)N1 (centres undefined)	i	i	i	i	1.7
C/C(Cn1cnc([N+](=O)[O-])n1)=N\NC(=O)c1ccc(F)cc1	i	i	i	i	i
COc1cc(C2C(C(C)=O)=C(O)C(=O)N2CCc2c[nH]c3ccccc23)ccc1O (centres undefined)	i	i	i	i	i
CCCCCCS(=O)[C@H]1CS(=O)(=O)C[C@@H]1S(=O)CCCCCC (some centres undefined)	i	17	i	i	i
Cc1ccc(C(=O)NC2CCN(CC(=O)NCc3cccs3)CC2)cc1	i	i	i	i	i
O=C(Nc1ccc(S(=O)(=O)N2CCCC2)cc1)c1cncc(Br)c1	i	i	i	i	i
COc1ccc(C(=O)CC2(O)C(=O)N(CN3CCOCC3)c3ccc(Br)cc32)cc1 (centres undefined)	nt	i	i	i	i
CN(Cc1ccccc1Cl)C(=O)CCNC(=O)c1ccco1	10	i	i	i	i
COc1ccc(-c2cn3ccccc3n2)cc1[N+](=O)[O-]	i	11.3	i	i	i
COc1ccc2c(C(=O)c3ccc(C)cc3)n(CCCC(N)=O)[n+]([O-])c2c1	i	i	6.1	i	i
COC(=O)[C@]12C[C@H](CC(=O)NCc3ccc(OC)c(OC)c3)C(=O)N(CCc3ccc(OC)c(OC)c3)C1=C[C@H](C(C)C)O[C@@H]2C1CC1	nt	i	i	i	i
Clc1ccc(OCCn2ccnc2)c(Cl)c1	8.9	i	i	i	i
CC(=O)N1CCN(c2ccc(NC(=O)c3ccc4ccccc4c3)cc2)CC1	i	i	i	i	i
COc1ccc(-c2nnc(SCC(=O)Nc3ccc(S(=O)(=O)Nc4nccs4)cc3)n2-c2ccc(OC)cc2)cc1	nt	i	i	i	i
NC(=O)c1ccccc1Nc1nc(NCCO)nc(N2CCCC2)n1	4.4	i	i	i	i
COc1ccc(CNC(=O)CN(c2cccc([N+](=O)[O-])c2)S(C)(=O)=O)cc1	i	13.2	i	i	i
COc1cc(Cl)c(C)cc1NC(=O)c1cccc(OC)c1OC	i	11	i	i	i
COC(=O)C1=C(C)N(Cc2ccccc2C(F)(F)F)C(=NCc2ccc(C(F)(F)F)cc2)NC1c1cccc(Cl)c1 (centres undefined)	nt	i	i	i	i
SMILES	DAX1 inh-1	hgDAF12 agonist	hcDAF12 agonist	DAX1 inh-2	ssDAF-12 act
COc1ccc(NC(=O)c2ccc(NC(=O)c3cccs3)cc2)cc1	i	i	i	i	i
Cc1cc(O)cc(=O)n1-c1cc(F)c(F)c(F)c1	nt	i	i	i	i
O=C(Nc1ncc([N+](=O)[O-])s1)c1cccs1	i	i	i	4.3!	i
CC(=O)NCc1ccc(-c2csc(-c3cccs3)n2)cc1	i	12	i	i	i
CCCCOc1ccc(-c2csc(N)n2)cc1[N+](=O)[O-]	i	10.8	i	i	i
COc1ccc(NC(=O)c2ccc3snnc3c2)cc1	i	i	i	i	i
Cc1cc(C)c(O)c(C(=O)CC2CC(=O)NC(=O)C2)c1	nt	i	i	i	i
Cc1ccc(NC(=O)Nc2nc3ccc(S(C)(=O)=O)cc3s2)cc1	i	i	i	i	i
COc1ccc2nc(NC(=O)c3ccco3)sc2c1	i	i	i	i	i
C/C(=N\NC(=S)NCC(C)(C)C)c1cc(F)cc(F)c1O	4.7	i	i	i	i
